Measurements: PubChem BioAssay (NCI)
Values joined by “and” are separate entries in the source; they are usually repeats but may differ in a detail not shown here. Identical values can stand only once. About 83,000 compounds went through this panel and 20% of them were active in at least one assay; those are over-represented in the sample as a whole.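 A percent growth of 40 corresponds to 60% growth inhibition; 0 means no net growth; -100 means all cells died. Active threshold: below 10.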 Unmarked numbers belong to inactive results. Active and inactive are the calls of the source.

System: MDA-MB-468 breast
Experiment: NCI-60 one-dose screen, 48 h (100 = growth as untreated, 0 = no growth, -100 = all killed)
Conditions: 10 µM unless noted

O=C(N/N=C/c1ccccc1O)c1ccccc1O
growth: 17%

COCc1c(-c2ccc(NC(=O)Nc3cc(C(F)(F)F)ccc3F)c(F)c2)c2c(N)ncnn2c1CN1CCOCC1
growth: -54.8% (active)

CN1CCN(CCCn2c(=O)c3sc4ncccc4c3n3nnc(-c4ccccc4)c23)CC1
growth: -62% (active)

CSc1nc2ccccc2cc1/C=C1/C=C(c2ccccc2)NC1=O
growth: 61.6%

CC(C)(C)C(CCc1ccc(Cl)cc1)N1CCN(C2CCCCC2)CC1 (stereo not given)
growth: 58.3%

O/N=C(/c1ccccc1)c1ccc2c3c(cccc13)CC2
growth: 57.5% and 59.8%

CCOC(=O)c1coc(C(=O)OCC)c1C(=O)OCC
growth: 107%

O=[N+]([O-])C1C(c2ccccc2)C12c1ccccc1-c1ccccc12 (stereo not given)
growth: -26% (active)

CCCC1C(C(=O)OCC)=C(N)Oc2cc(O)ccc21 (stereo not given)
growth: 110%

COc1ccc(Oc2[nH]n(C3=Nc4ccccc4Sc4ccccc43)c(=O)c2C#N)cc1
growth: 98.5%

O=C(CSc1nc2sc3c(c2c(=O)n1-c1ccc(Cl)cc1)CCCC3)NNC(=O)Nc1ccc(Cl)c(C(F)(F)F)c1
growth: -42.4% (active)

CCCCCCCCCCNC(=O)CCl
growth: 67.8%

CC(=O)O[C@H]1CC[C@]2(C)[C@H]3CC=C4[C@@H]5CC(C)(C)CC[C@]5(C(=O)NCCNCCN)CC[C@@]4(C)[C@]3(C)CC[C@H]2C1(C)C
growth: -78.2% (active)

COc1ccc(-c2cc(NC(=O)Nc3ccc(O)cc3)no2)cc1
growth: 80.5%

COc1ccc(-c2cc(-c3cccnc3)nc3sc4c(=O)n(-c5ccc(C)cc5)cnc4c23)cc1OC
growth: 93.7%

COc1cc(/C=C2\CN(C(=O)OC(C)(C)C)C/C(=C\c3ccc(O)c(OC)c3)C2=O)ccc1O
growth: 99.9%

O=S(=O)(c1ccccc1)n1cc2c(c1)-c1nc(Nc3ncccn3)sc1CC2
growth: 46.3%

COc1cc2ncnc(Nc3ccc(F)c(Cl)c3)c2cc1OCC(=O)N1CCOCC1
growth: -15.9% (active)

CN(C)c1ccc(/C=C/c2cc[n+](C)c(/C=C/c3ccc(N(C)C)cc3)c2)cc1
growth: -12.7% (active)

COc1cc(-c2cc(-c3cc4c([nH]c5ccccc54)c(-c4cc(OC)c(OC)c(OC)c4)n3)cc(-c3ccccc3)n2)cc(OC)c1OC
growth: 8.91% (active)

CCOc1ccccc1C(=O)/C=C/c1cc2ccccc2[nH]c1=O
growth: -20.2% (active)

O=C(CCl)NCCNc1nccc(Nc2ccc(S(=O)(=O)Nc3ccccn3)cc2)n1
growth: 21.1%

Cc1cccc(Oc2ccc(Nc3ncnc4ccc(NC(=O)CN5CCN(C)CC5)cc34)cc2Cl)c1
growth: -62.9% (active)

C=C1C(=O)O[C@H]2[C@H]1CC/C(COC(=O)n1ccnc1)=C\CC[C@@]1(C)O[C@@H]21
growth: 79.7%

COc1cc(C2CC(c3cc(OC)c(OCCCOc4ccc(-n5c(/C=C/c6ccccc6)nc6ccccc6c5=O)cc4)c(OC)c3)=NO2)cc(OC)c1OC (stereo not given)
growth: 104%

Nc1nc(N)c(C=Nc2ccc(Br)cc2)c(Nc2ccc(Br)cc2)n1
growth: 109%

CCn1cc(C(=O)NNC(=S)Nc2ccc(C)cc2)c(=O)c2ccc(C)nc21
growth: 88%

Cn1cc(-c2cc3ncnc(Nc4ccc(NC(=O)Nc5cc(C(C)(C)C)on5)cc4)c3s2)cn1
growth: 31.7%

Clc1ccc2oc3c(NCCCN4CCOCC4)c4ccccc4nc3c2c1
growth: 5.24% (active)

CCc1ccc(OC(=O)CCl)cc1
growth: 116%

NC(=O)CN1CCN(c2ccccc2Cl)CC1
growth: 108%

CSc1nc2c(c(=O)[nH]1)N=C1c3ccccc3C(=O)C1C(c1ccccc1)N2 (stereo not given)
growth: 15.4%

O=C1CCN2C(=O)Nc3ccccc3C2C1 (stereo not given)
growth: 109%

O=C(c1ccccc1)C(Sc1ccccc1)c1ccccc1 (stereo not given)
growth: 88.7%

CNC(=S)N/N=C/CSC/C=N/NC(=S)NC
growth: 66.8%

COc1ccc(Br)c2c1C(=O)CC2
growth: 107%

COc1ccc2nc(Cl)c(/C=C/C(=O)c3ccc(NC(=O)CSc4nnc(-c5ccc(Cl)c(Cl)c5)n4-c4ccccc4)cc3)cc2c1
growth: 98.2%

O=C1/C(=C/c2ccc(Oc3ccccc3)cc2)N=C(c2ccccc2)N1CCc1cccs1
growth: 108%

Fc1ccccc1-c1cnn2cc(-c3ccccc3)cnc12
growth: 124%

COc1ccc(-c2ccc3c(N4CCOC[C@@H]4C)nc(N4CCOC[C@@H]4C)nc3n2)cc1CO
growth: -27.4% (active)
